# Tests used:
# Assay in all cases: DAPPL (digital affinity profiling via proximity ligation, sequencing); 10 mM Tris-HCl pH 7.5, 50 mM NaCl, 1 mM DTT, 4% glycerol, room temperature, 30 min; GST-TFs on glutathione beads, 16-mer random dsDNA library, 0.1% formaldehyde crosslink after washing; high values mean tight binding
# FLI1 = target: T1, FLI1 (Homo sapiens, UniProt Q01543 1-452); settings: protein: recombinant; tags: N-terminal GST; dsDNA, one strand shown
# T1 sequence: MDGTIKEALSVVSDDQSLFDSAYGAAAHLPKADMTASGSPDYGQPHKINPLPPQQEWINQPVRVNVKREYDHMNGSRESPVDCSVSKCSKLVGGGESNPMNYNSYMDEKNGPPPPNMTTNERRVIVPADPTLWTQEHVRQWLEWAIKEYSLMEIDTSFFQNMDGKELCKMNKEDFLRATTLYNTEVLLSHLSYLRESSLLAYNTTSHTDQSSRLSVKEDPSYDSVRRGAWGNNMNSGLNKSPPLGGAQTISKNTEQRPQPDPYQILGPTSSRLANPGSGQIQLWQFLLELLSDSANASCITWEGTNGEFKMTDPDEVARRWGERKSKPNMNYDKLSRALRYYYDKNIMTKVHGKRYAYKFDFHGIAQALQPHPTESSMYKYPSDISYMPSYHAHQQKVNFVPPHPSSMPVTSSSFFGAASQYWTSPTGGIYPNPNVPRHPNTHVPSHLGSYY
# Outline: (§1)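 Each value of binding signal is a hexamer's read frequency for a factor divided by the same hexamer's frequency in the tag-only sample. Barcoded, bead-captured GST fusions of human transcription factors made in yeast were pooled with that sample and incubated with 200 nmole of a random double-stranded 16-mer DNA library in Tris/NaCl/DTT/glycerol buffer at room temperature for 30 min. Washing, 0.1% formaldehyde crosslinking, proximity ligation, PCR and Illumina NextSeq500 sequencing followed.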
# ELK1 = target: T2, ELK1 (Homo sapiens, UniProt P19419 1-428); settings: protein: recombinant; tags: N-terminal GST; dsDNA, one strand shown
# T2 sequence: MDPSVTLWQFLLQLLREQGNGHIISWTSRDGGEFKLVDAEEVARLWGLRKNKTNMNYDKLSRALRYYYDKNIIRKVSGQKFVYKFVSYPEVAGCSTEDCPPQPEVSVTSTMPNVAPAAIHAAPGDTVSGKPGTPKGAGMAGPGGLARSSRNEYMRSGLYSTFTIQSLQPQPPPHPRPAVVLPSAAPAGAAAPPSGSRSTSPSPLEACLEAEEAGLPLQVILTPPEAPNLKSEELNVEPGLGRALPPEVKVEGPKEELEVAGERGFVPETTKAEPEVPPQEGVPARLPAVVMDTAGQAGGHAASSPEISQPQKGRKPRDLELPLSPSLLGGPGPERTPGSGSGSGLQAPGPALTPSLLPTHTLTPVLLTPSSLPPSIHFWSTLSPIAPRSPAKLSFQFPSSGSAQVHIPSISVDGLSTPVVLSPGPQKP
# Outline: as §1
# GABPA = target: T3, GABPA (Homo sapiens, UniProt Q06546 1-454); settings: protein: recombinant; tags: N-terminal GST; dsDNA, one strand shown
# T3 sequence: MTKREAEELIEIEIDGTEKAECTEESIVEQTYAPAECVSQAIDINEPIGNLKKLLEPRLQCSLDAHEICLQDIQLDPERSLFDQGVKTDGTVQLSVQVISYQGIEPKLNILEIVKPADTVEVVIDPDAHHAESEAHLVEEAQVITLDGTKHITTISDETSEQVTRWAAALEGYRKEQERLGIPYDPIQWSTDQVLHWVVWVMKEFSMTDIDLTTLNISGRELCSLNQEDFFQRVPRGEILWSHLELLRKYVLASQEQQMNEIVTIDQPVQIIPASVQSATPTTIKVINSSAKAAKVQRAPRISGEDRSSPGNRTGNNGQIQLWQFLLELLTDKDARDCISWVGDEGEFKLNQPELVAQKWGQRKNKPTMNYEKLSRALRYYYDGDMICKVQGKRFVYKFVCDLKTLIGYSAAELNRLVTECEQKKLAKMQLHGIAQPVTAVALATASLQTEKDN
# Outline: as §1
# ERG = target: T4, ERG (Homo sapiens, UniProt P11308 1-479); settings: protein: recombinant; tags: N-terminal GST; dsDNA, one strand shown
# T4 sequence: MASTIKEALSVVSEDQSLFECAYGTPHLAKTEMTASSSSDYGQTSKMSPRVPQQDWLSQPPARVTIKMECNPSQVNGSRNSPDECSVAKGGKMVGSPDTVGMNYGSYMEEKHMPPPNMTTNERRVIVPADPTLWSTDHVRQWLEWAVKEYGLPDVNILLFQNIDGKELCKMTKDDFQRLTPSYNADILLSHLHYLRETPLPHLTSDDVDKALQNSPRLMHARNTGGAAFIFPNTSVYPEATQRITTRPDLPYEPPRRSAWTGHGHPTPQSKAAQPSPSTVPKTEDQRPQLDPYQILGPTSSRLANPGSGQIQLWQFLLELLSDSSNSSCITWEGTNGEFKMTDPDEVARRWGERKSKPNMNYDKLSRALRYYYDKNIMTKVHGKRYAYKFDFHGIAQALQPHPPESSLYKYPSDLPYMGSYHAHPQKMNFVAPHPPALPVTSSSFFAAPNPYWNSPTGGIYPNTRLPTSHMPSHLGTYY
# Outline: as §1
# ELF1 = ELF1 (Homo sapiens, UniProt P32519 1-619); settings: protein: recombinant; tags: N-terminal GST; dsDNA, one strand shown
# ELF1, sequence (P32519 whole entry): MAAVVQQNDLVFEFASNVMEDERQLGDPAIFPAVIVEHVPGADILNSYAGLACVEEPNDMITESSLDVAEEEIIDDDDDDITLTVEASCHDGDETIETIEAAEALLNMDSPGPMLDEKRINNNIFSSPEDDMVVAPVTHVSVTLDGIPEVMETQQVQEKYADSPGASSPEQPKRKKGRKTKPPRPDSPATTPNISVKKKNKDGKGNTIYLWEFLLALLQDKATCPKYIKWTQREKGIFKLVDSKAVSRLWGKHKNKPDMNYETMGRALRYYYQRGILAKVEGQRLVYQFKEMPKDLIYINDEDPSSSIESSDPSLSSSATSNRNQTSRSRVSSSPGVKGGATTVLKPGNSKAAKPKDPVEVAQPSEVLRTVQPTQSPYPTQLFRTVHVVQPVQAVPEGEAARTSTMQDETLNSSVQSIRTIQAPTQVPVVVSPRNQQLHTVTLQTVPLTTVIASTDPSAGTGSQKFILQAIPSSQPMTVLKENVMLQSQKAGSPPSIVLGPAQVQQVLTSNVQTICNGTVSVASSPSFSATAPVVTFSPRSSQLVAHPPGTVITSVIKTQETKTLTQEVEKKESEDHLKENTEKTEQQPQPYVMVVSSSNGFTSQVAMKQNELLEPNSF
# Outline: as §1
# EHF = target: T5, EHF (Homo sapiens, UniProt Q9NZC4 1-300); settings: protein: recombinant; tags: N-terminal GST; dsDNA, one strand shown
# T5 sequence: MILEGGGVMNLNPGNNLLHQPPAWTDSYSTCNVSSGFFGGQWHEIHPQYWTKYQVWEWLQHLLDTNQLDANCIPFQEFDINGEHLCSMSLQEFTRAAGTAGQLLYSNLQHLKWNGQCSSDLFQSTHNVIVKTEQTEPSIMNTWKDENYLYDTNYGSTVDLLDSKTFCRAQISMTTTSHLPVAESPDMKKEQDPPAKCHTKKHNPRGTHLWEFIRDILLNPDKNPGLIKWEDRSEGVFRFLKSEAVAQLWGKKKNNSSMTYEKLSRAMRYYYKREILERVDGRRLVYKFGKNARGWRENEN
# Outline: as §1
# SPI1 = SPI1 (Homo sapiens, UniProt P17947 1-270); settings: protein: recombinant; tags: N-terminal GST; dsDNA, one strand shown
# Outline: as §1
# SPIB = SPIB (Homo sapiens, UniProt Q01892 1-262); settings: protein: recombinant; tags: N-terminal GST; dsDNA, one strand shown
# SPIB, sequence (Q01892 whole entry): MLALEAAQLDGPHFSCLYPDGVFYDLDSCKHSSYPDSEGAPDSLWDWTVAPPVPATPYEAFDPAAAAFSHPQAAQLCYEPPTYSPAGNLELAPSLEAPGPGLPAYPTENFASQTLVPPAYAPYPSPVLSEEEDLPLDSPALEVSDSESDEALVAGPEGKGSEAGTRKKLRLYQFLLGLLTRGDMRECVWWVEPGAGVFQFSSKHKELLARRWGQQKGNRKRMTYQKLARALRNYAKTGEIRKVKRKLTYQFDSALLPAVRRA
# Outline: as §1
# ELK3 = target: T6, ELK3 (Homo sapiens, UniProt P41970 1-407); settings: protein: recombinant; tags: N-terminal GST; dsDNA, one strand shown
# T6 sequence: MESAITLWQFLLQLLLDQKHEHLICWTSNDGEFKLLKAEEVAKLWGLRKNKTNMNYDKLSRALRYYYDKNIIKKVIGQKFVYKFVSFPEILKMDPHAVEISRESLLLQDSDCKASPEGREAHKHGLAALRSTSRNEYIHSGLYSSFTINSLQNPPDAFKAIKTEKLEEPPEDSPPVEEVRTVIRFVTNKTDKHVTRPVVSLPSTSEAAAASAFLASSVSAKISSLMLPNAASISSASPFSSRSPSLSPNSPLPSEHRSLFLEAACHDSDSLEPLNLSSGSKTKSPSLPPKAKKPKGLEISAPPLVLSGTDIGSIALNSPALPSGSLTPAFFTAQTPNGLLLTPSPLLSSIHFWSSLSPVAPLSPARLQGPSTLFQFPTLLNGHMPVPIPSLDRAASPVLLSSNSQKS
# Outline: as §1
# FEV = target: T7, FEV (Homo sapiens, UniProt Q99581 1-238); settings: protein: recombinant; tags: N-terminal GST; dsDNA, one strand shown
# T7 sequence: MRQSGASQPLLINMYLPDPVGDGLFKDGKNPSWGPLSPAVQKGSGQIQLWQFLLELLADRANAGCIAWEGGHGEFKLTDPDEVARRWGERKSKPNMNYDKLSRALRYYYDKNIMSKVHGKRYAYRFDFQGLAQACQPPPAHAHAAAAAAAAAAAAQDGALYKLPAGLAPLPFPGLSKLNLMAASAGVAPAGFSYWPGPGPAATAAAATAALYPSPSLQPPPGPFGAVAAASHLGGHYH
# Outline: as §1
# ETV5 = ETV5 (Homo sapiens, UniProt P41161 1-510); settings: protein: recombinant; tags: N-terminal GST; dsDNA, one strand shown
# ETV5, sequence (P41161 whole entry): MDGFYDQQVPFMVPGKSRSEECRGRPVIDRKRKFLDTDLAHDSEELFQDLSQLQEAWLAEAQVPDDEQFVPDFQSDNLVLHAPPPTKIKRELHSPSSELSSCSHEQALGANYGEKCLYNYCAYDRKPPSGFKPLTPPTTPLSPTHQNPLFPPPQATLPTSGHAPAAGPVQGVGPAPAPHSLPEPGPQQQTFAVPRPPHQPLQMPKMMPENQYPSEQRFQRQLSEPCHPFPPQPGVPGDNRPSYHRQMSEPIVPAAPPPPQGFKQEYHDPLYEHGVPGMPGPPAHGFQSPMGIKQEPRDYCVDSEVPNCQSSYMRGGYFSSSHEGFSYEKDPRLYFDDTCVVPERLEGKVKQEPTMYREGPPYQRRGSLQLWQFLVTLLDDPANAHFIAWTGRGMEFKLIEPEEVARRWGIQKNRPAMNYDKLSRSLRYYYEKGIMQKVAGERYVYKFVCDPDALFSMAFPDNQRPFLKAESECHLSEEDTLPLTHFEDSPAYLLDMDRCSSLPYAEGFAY
# Outline: as §1
# HSF1 = HSF1 (Homo sapiens, UniProt Q00613 1-529); settings: protein: recombinant; tags: N-terminal GST; chain copies: 3; dsDNA, one strand shown
# HSF1, sequence (Q00613 whole entry): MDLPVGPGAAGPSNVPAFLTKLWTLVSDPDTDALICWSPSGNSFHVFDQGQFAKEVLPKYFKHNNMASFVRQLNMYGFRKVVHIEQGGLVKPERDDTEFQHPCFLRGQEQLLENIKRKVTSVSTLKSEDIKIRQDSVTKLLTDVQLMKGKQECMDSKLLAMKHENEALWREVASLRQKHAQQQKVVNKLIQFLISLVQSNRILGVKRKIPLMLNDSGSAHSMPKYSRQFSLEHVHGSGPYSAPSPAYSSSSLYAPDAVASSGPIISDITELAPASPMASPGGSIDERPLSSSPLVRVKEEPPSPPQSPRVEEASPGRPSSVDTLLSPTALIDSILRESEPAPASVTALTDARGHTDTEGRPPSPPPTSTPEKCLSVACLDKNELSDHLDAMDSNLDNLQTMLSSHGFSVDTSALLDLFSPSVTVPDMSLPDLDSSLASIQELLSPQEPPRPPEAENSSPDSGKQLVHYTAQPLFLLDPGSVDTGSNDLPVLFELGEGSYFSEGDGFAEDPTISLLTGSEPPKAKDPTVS
# Outline: as §1
# SPIC = target: T8, SPIC (Homo sapiens, UniProt Q8N5J4 1-248); settings: protein: recombinant; tags: N-terminal GST; dsDNA, one strand shown
# T8 sequence: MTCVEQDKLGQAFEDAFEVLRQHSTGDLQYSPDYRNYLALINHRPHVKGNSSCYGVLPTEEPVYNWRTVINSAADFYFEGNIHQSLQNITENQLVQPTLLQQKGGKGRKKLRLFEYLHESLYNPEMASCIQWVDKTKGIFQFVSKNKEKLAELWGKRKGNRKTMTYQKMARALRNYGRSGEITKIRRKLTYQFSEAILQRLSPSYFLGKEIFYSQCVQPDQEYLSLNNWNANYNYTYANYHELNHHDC
# Outline: as §1
# ELF4 = ELF4 (Homo sapiens, UniProt Q99607 1-663); settings: protein: recombinant; tags: N-terminal GST; dsDNA, one strand shown
# ELF4, sequence (Q99607 whole entry): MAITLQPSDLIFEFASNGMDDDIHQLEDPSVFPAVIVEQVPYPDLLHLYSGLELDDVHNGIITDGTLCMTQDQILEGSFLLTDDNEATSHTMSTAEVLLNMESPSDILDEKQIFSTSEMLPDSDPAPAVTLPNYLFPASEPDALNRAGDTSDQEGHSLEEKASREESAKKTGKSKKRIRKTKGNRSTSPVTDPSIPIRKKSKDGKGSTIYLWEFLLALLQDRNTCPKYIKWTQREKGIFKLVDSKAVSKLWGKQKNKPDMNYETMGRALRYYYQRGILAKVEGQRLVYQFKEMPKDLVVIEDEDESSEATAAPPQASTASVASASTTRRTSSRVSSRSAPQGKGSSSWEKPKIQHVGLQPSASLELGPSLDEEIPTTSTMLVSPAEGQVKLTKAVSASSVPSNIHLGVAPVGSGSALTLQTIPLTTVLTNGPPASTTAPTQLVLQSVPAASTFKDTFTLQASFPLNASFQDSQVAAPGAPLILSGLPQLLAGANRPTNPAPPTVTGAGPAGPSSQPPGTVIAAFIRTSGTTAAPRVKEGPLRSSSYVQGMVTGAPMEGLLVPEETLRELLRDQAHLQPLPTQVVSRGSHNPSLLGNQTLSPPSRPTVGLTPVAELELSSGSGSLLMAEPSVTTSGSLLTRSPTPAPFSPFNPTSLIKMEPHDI
# Outline: as §1
# ELK4 = target: T9, ELK4 (Homo sapiens, UniProt P28324-2 1-405); settings: protein: recombinant; tags: N-terminal GST; dsDNA, one strand shown
# T9 sequence: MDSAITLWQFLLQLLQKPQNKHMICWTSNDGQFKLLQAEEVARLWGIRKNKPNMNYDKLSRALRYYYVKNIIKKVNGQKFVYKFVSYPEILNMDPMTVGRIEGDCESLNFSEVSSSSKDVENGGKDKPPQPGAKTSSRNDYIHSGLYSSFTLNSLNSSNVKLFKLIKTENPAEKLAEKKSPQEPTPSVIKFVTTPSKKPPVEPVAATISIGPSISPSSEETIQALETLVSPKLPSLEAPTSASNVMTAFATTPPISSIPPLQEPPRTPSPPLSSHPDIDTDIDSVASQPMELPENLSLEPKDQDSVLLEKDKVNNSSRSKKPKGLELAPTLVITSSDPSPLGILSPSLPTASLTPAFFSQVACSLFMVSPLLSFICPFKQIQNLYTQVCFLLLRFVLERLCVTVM
# Outline: as §1
# ETV2 = target: T10, ETV2 (Homo sapiens, UniProt O00321 1-342); settings: protein: recombinant; tags: N-terminal GST; dsDNA, one strand shown
# T10 sequence: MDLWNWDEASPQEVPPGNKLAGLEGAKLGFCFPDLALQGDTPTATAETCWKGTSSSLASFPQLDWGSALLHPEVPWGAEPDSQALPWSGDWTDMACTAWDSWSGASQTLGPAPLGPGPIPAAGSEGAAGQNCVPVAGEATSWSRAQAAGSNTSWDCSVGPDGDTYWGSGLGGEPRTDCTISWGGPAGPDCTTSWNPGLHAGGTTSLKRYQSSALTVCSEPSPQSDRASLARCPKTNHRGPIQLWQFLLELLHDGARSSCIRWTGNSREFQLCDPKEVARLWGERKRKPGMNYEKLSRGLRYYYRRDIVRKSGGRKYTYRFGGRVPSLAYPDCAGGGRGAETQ
# Outline: as §1
# ELF3 = target: T11, ELF3 (Homo sapiens, UniProt P78545 1-371); settings: protein: recombinant; tags: N-terminal GST; dsDNA, one strand shown
# T11 sequence: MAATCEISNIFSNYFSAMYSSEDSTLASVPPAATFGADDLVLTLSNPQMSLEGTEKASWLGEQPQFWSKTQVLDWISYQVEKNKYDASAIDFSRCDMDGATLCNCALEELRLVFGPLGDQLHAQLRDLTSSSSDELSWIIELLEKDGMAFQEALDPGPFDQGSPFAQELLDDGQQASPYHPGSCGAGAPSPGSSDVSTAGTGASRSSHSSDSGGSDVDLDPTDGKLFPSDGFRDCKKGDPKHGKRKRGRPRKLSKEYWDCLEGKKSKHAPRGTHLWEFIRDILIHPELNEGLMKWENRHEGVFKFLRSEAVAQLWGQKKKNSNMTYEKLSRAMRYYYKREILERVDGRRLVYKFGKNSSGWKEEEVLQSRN
# Outline: as §1
# ETV1 = ETV1 (Homo sapiens, UniProt P50549 1-477); settings: protein: recombinant; tags: N-terminal GST; dsDNA, one strand shown
# ETV1, sequence (P50549 whole entry): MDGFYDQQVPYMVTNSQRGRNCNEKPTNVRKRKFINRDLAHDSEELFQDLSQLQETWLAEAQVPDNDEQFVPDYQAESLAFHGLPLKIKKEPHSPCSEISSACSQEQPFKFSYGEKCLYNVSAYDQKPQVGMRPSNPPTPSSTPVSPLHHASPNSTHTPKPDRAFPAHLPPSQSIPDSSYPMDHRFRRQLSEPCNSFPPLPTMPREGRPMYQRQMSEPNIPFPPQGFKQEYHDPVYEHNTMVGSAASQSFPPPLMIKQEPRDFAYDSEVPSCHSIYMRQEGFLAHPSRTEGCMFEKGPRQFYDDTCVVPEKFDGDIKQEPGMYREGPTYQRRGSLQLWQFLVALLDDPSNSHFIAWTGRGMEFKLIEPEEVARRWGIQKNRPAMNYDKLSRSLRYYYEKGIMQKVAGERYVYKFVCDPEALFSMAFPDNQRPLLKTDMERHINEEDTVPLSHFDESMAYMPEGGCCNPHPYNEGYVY
# Outline: as §1
sequence,measurement,setting,value
CCGGAA,binding signal,FLI1,"5.18 fold enrichment (6-mer frequency, TF over GST control)"
same,binding signal,ELK1,"6.13 fold enrichment (6-mer frequency, TF over GST control)"
same,binding signal,GABPA,"4.9 fold enrichment (6-mer frequency, TF over GST control)"
same,binding signal,ERG,"6.79 fold enrichment (6-mer frequency, TF over GST control)"
same,binding signal,ELF1,"5.12 fold enrichment (6-mer frequency, TF over GST control)"
same,binding signal,EHF,"5.9 fold enrichment (6-mer frequency, TF over GST control)"
same,binding signal,SPI1,"5.33 fold enrichment (6-mer frequency, TF over GST control)"
same,binding signal,SPIB,"5.79 fold enrichment (6-mer frequency, TF over GST control)"
same,binding signal,ELK3,"6.42 fold enrichment (6-mer frequency, TF over GST control)"
same,binding signal,FEV,"8.09 fold enrichment (6-mer frequency, TF over GST control)"
same,binding signal,ETV5,"6.13 fold enrichment (6-mer frequency, TF over GST control)"
same,binding signal,HSF1,"1.68 fold enrichment (6-mer frequency, TF over GST control)"
same,binding signal,SPIC,"4.87 fold enrichment (6-mer frequency, TF over GST control)"
same,binding signal,ELF4,"4.92 fold enrichment (6-mer frequency, TF over GST control)"
same,binding signal,ELK4,"3.97 fold enrichment (6-mer frequency, TF over GST control)"
same,binding signal,ETV2,"5.1 fold enrichment (6-mer frequency, TF over GST control)"
same,binding signal,ELF3,"5.42 fold enrichment (6-mer frequency, TF over GST control)"
same,binding signal,ETV1,"6.04 fold enrichment (6-mer frequency, TF over GST control)"

# Source: PMC7862700, “An all-to-all approach to the identification of sequence-specific readers for epigenetic DNA modifications on cytosine”
